Reference: PubChem BioAssay (EPA / NIEHS)
Calls of active or inactive are those of the source. Rule for the calls: active = hit-call score of the fitted dose curve at least 0.9, where 1 is the maximum; inactive = score below 0.9.

What was measured:
[1] = APR_HepG2_CellLoss_72hr: Apredica 72-hour HepG2 Assay for Cell Loss (AID 2282915); conditions: high-content imaging
How it was run: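 Cell number comes from Hoechst 33342-labelled nuclei, imaged at 20x after 3.7% formaldehyde fixation. Dosing was 0.39–200 uM, ten concentrations in duplicate, 0.5% DMSO final, for 72 h. Bidirectional fit relative to DMSO baseline.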

[2] = APR_HepG2_P-H2AX_72hr: Apredica 72-hour HepG2 Assay for H2AX Phosphorylation (AID 2282916); conditions: imaging, actives raise or lower the signal;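 note: phospho-histone H2A.x immunostain intensity per cell marking DNA damage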
How it was run: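 Phospho-H2A.x imaging endpoint in HepG2 after 72 hr compound exposure (0.39–200 uM, duplicate wells). Activity derived by bidirectional curve fitting with DMSO as baseline.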

[3] = APR_HepG2_MitoticArrest_72hr: Apredica 72-hour HepG2 Assay for Mitotic Arrest (AID 2282918); conditions: high-content imaging, actives raise or lower the signal
How it was run: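 High-content imaging of fixed human HepG2 cells after 72 h compound exposure (0.39–200 uM, duplicates, 0.5% DMSO); mitotic arrest scored from phospho-histone H3 and nuclear Hoechst staining relative to DMSO.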

[4] = APR_HepG2_MicrotubuleCSK_72hr: Apredica 72-hour HepG2 Assay for Microtubule CSK Stabilty (AID 2282919); conditions: HepG2 microtubule cytoskeleton, high-content imaging, actives raise or lower the signal
How it was run: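 High-content imaging of alpha-tubulin staining in fixed HepG2 cells after 72 hr treatment with ten concentrations from 0.39 to 200 uM (0.5% DMSO). Fitting was bidirectional against DMSO; taxol served as positive control.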

[5] = APR_HepG2_P-H2AX_24hr: Apredica 24-hour HepG2 Assay for H2AX Phosphorylation (AID 2282920); conditions: high-content imaging, actives raise or lower the signal
How it was run: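 High-content imaging of phospho-histone H2A.x immunofluorescence, nuclei counterstained with Hoechst 33342, in fixed HepG2 cells. Compounds ran 0.39–200 uM in duplicate for 24 h, final DMSO 0.5%. Signal change fitted both directions against DMSO.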

[6] = APR_HepG2_StressKinase_72hr: Apredica 72-hour HepG2 Assay for Stress Kinase (AID 2282921); conditions: HepG2 stress kinase (phospho-c-Jun) imaging, actives raise or lower the signal
How it was run: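 Stress kinase signal reflects nuclear phospho-c-Jun staining in fixed, permeabilized cells exposed 72 h to compound at 0.39–200 uM; DMSO-normalized, fitted for increases or decreases.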

[7] = APR_HepG2_NuclearSize_72hr: Apredica 72-hour HepG2 Assay for Nuclear Size (AID 2282925); conditions: high-content imaging, actives raise or lower the signal
How it was run: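 Nuclear size was read by high-content imaging of Hoechst 33342 stain after formaldehyde fixation. Compounds ran 72 h on HepG2 at 0.39 to 200 uM, with final DMSO 0.5% v/v. Curves fitted both directions relative to DMSO control.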

[8] = ATG_CRE_CIS: Attagene CIS-FACTORIAL HepG2 Assay for human cAMP Responsive Element (CRE) binding protein 3 (AID 2282926); conditions: HepG2 CRE cis-reporter, Attagene multiplexed mRNA; actives raise or lower the signal
How it was run: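 Endogenous transcription factor activity read via CRE-regulated reporter transcripts in transfected HepG2 cells. After 24 h exposure, RNA was reverse-transcribed, amplified, fluorescently labelled and sized by capillary electrophoresis; gain or loss fitted against DMSO.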

[9] = biological target: CCAAT/enhancer-binding protein beta (Homo sapiens) (UniProt P17676); assay: ATG_C_EBP_CIS: Attagene CIS-FACTORIAL HepG2 Assay for human CCAAT/Enhancer Binding Protein (C/EBP) beta (AID 2282927); conditions: HepG2 Attagene cis-factorial transcription factor reporter; actives raise or lower the signal
How it was run: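 Endogenous C/EBPb-driven reporter transcripts measured in transfected human HepG2 cells at 24 h via RT-PCR and capillary electrophoresis of labelled fragments. Activity fitted in both directions relative to DMSO baseline.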

[10] = ATG_CMV_CIS: Attagene CIS-FACTORIAL HepG2 Assay for human CMV (Internal Marker) (AID 2282928); conditions: HepG2 CMV promoter reporter, transcription factor profiling; actives raise or lower the signal;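 note: endpoint acts as a background internal control marker rather than a target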
How it was run: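 Reporter transcripts from transfected HepG2 cells are isolated after 24 h of chemical dosing, reverse-transcribed and amplified. Fragments labeled with 6-FAM are cut with HpaI and quantified by capillary electrophoresis; DMSO defines baseline.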

[11] = ATG_DR4_LXR_CIS: Attagene CIS-FACTORIAL HepG2 Assay for human Liver X Receptor (LXR), DR4 submotif (AID 2282929); conditions: HepG2 Attagene DR4 cis-reporter, mRNA transcription; actives raise or lower the signal
How it was run: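 HepG2 cells transiently transfected with cis-promoter-driven multiplexed reporter units (DR4 element) were dosed for 24 h. Reporter mRNA was quantified by RT-PCR, fluorescent primer extension, HpaI digestion and capillary electrophoresis; bidirectional fitting versus DMSO baseline.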

[12] = biological target: Aryl hydrocarbon receptor (Homo sapiens) (UniProt P35869); assay: ATG_Ahr_CIS: Attagene CIS-FACTORIAL HepG2 Assay for human Aryl Hydrocarbon Receptor (Ahr) (AID 2282930); conditions: HepG2 AhR cis-factorial reporter transcription; actives raise or lower the signal
How it was run: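 Reporter mRNA levels, quantified by RT-PCR and fluorescent capillary electrophoresis, reflect endogenous AhR transcriptional activity in HepG2 cells carrying transfected cis-promoter reporter constructs. Readout at 24 h post-dose; gain or loss fitted against DMSO baseline.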

[13] = ATG_AP_1_CIS: Attagene CIS-FACTORIAL HepG2 Assay for human Activator Protein 1 (AP-1) (AID 2282931); conditions: HepG2 Attagene cis-factorial AP-1 reporter mRNA; actives raise or lower the signal
How it was run: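 HepG2 cells transiently transfected with cis-element-driven multiplex reporter units; 24 h compound exposure. Reporter mRNA quantified by RT-PCR, FAM-labelled fragments resolved by capillary electrophoresis; bidirectional fit versus DMSO baseline.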

[14] = ATG_AP_2_CIS: Attagene CIS-FACTORIAL HepG2 Assay for human Activator Protein 2 (AP-2) (AID 2282932); conditions: HepG2 AP-2 cis-reporter, Attagene transcription factor profiling; actives raise or lower the signal
How it was run: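 Transiently transfected HepG2 cells are exposed to chemical for 24 h. Reporter transcripts are then measured as fluorescence following RT-PCR and capillary separation, and gain- or loss-of-signal is fitted relative to DMSO.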

[15] = ATG_BRE_CIS: Attagene CIS-FACTORIAL HepG2 Assay for human Bone Morphogenetic Protein (BMP) Response Element (BRE) (AID 2282933); conditions: HepG2 BMP response element reporter, Attagene transcription factor profiling; actives raise or lower the signal
How it was run: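 Gain- or loss-of-signal was derived by bidirectional fitting against DMSO controls. The signal came from reporter mRNA, measured by RT-PCR and capillary electrophoresis, in HepG2 cells transiently carrying multiple reporter units and dosed for 24 h.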

[16] = biological target: Retinoic acid receptor alpha (Homo sapiens) (UniProt P10276); assay: ATG_DR5_RAR_CIS: Attagene CIS-FACTORIAL HepG2 Assay for human Retinoic Acid Receptor Alpha (RARE), DR5 submotif (AID 2282934); conditions: HepG2 Attagene cis-factorial RARE DR5 reporter, mRNA; actives raise or lower the signal
How it was run: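 Reporter transcripts from a DR5-regulated unit, measured via RT-PCR plus capillary electrophoresis, reflect endogenous RAR activity in transiently transfected human HepG2 liver cells. Exposure lasted 24 h; gain or loss of signal scored against DMSO.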

[17] = APR_HepG2_p53Act_72hr: Apredica 72-hour HepG2 Assay for p53 Activation (AID 2282923); conditions: high-content imaging, actives raise or lower the signal;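 note: average cellular p53 protein immunofluorescence intensity in HepG2 cells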
How it was run: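 Fixed-cell p53 staining (sheep primary, Cy5 secondary) measured by fluorescence imaging following 72 hr treatment at 0.39–200 uM in 0.5% DMSO; DMSO served as negative control and baseline.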

[18] = APR_HepG2_StressKinase_24hr: Apredica 24-hour HepG2 Assay for Stress Kinase (AID 2282922); conditions: HepG2 stress kinase (phospho-c-Jun) imaging, actives raise or lower the signal
How it was run: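 High-content imaging of phospho-c-Jun immunofluorescence in fixed, permeabilized HepG2 cells after 24 h dosing. Ten concentrations, 0.39 to 200 uM, run in duplicate at 0.5% v/v DMSO; gain or loss of signal versus DMSO.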

Measured: AC50

Chain of Retinoic acid receptor alpha (Homo sapiens) (P10276 whole entry, looked up): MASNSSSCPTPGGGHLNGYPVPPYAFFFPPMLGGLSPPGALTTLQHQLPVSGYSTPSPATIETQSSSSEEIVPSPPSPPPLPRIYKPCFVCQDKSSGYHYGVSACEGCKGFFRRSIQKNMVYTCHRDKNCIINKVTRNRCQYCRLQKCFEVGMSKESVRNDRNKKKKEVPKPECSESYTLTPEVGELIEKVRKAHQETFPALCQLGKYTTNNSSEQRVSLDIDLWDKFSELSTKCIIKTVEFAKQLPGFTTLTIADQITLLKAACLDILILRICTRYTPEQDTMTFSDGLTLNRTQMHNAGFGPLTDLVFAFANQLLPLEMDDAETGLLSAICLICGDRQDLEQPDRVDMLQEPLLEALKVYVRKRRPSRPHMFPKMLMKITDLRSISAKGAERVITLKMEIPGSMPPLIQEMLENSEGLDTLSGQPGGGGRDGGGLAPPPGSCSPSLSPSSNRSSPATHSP
Chain of Aryl hydrocarbon receptor (Homo sapiens) (P35869 whole entry, looked up): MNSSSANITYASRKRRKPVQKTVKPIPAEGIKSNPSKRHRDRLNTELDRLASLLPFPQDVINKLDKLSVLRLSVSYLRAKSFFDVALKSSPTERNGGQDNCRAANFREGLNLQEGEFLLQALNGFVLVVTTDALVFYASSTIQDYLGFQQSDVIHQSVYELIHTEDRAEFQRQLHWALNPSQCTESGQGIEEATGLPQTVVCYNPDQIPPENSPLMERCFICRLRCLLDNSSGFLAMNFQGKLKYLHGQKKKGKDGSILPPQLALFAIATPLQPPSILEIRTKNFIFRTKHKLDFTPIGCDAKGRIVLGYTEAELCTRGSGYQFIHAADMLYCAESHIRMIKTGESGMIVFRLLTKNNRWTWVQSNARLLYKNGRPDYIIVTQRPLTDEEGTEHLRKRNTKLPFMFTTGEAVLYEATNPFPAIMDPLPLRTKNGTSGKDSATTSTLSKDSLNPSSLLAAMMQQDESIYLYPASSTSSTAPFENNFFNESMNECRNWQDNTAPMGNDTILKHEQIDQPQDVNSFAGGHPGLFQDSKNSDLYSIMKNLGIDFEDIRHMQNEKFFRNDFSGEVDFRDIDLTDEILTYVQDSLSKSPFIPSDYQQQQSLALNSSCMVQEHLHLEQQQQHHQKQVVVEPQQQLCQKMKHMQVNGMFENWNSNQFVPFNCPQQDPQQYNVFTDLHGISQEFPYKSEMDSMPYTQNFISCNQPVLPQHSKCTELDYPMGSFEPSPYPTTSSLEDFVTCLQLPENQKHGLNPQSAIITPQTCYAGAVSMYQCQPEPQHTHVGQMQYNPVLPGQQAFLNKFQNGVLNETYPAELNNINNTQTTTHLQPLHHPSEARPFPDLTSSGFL
Chain of CCAAT/enhancer-binding protein beta (Homo sapiens) (P17676 whole entry, looked up, the tested form may be a part): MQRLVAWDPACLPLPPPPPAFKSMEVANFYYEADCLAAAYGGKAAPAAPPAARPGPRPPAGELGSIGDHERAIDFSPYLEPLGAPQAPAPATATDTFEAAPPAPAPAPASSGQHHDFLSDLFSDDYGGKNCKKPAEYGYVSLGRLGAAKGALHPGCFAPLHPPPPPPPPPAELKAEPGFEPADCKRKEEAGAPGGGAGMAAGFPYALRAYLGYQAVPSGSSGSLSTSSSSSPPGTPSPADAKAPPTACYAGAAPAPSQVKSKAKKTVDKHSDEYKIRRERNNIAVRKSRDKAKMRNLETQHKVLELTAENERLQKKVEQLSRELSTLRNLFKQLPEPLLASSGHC

Cc1ccc([N+](=O)[O-])cc1C
not listed: [17] | [18]
inactive: all other assays above

CCNc1nc(Cl)nc(NC(C)(C)C)n1
not listed: [10] | [17] | [18]
inactive: all other assays above

O=P1(N(CCCl)CCCl)NCCCO1 (configuration not stated)
not listed: [16] | [18]
inactive: all other assays above

O=[N+]([O-])c1ccccc1
inactive: all assays above

c1ccc(OP(Oc2ccccc2)Oc2ccccc2)cc1
active: [3] 113 µM
not listed: [9] | [16] | [18]
inactive: all other assays above

CCN(CC)c1ccccc1
not listed: [10] | [16] | [18]
inactive: all other assays above

CCOP(=S)(OCC)SCSCC
active: [5] 107 µM
not listed: [9] | [16] | [17] | [18]
inactive: all other assays above

CSC(C)(C)C=NO
not listed: [9] | [10] | [16] | [17] | [18]
inactive: all other assays above
